# NOMO-1 viab – NOMO-1 AML cell viability reduction, primary screen, STK33 inhibitor project, CellTiter-Glo luminescence. NOMO-1 AML viability, 72 h. inhibition, % (no concentration beside the values). hit rate 7.5% among 37,000. AID 2330, 2010; in the data active = inhibition above about 80%; inconclusive = no clear call, values can overlap the other calls
# MITF inh – inhibitors of MITF, primary screen, MITF inhibitor project, cell-based, luminescence; TRPM1 promoter luciferase, 24 h; inhibition, % (no concentration beside the values); hit rate 0.28% among 37,000; AID 2240, 2010; in the data active = inhibition above about 85%; inconclusive = no clear call, values can overlap the other calls; inactive = below about 68%;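 note: human melanocyte line stably carrying TRPM1 promoter luciferase reporter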
# PD-1 reverse act – activators reversing PD-1 mediated T-cell inhibition, primary screen, luminescence, primary human CD4 T cells, PD-L1 beads; CellTiter-Glo 96 h; activation, % (test concentration not listed); 29,000 tested, under 10 active; call rule not given here;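 note: 0% = median vehicle wells and 100% = positive control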
# YB-1 expr inh – inhibitors of YB-1 gene expression, primary screen, cell-based, fluorescence | U2OS, qRT-PCR YB-1 vs CDIP delta delta Cp, 16 h; stronger effect = higher value; zero = DMSO, each unit about twofold | delta delta Cp (YB-1 minus CDIP) (concentration not given with the values) | hit rate 0.37% among 30,000 | AID 434959, 2010;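 active = delta delta Cp rounded down to an integer at or above 3, about 3 SD of DMSO wells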;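 note: higher means less YB-1 transcript or more CDIP transcript relative to DMSO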
# Shh pathway inh – Hedgehog pathway signaling inhibitors, primary screen, luminescence, Shh-LIGHT2 cells, Gli-luciferase; inhibition, % (concentration not given with the values); hit rate 2.1% among 22,000; Shh-LIGHT2 Gli-luciferase reporter, 30 h;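 active = mean inhibition across valid replicates above about 65%, limit read from the data; inconclusive = mean under the limit, yet half or more replicates past it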;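 note: pathway switched on by Shh-conditioned medium diluted 1 in 25 in low serum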
# The depositor's hits bear a star; ? = inconclusive; . = not tested or not shown. Hits are enriched below; roughly 7.4% of the tested compounds scored in any of these assays.
SMILES,NOMO-1 viab,MITF inh,PD-1 reverse act,YB-1 expr inh,Shh pathway inh
CC(=O)c1cccc(-n2c(CCC(=O)O)ccc2-c2ccc(Br)cc2)c1,-10.9,3.4,-2.2,.,.
C[C@@H]1CN([C@H](C)CO)C(=O)c2cc(NS(=O)(=O)c3ccc(Cl)cc3)ccc2O[C@H]1CN(C)Cc1ccc(Cl)c(Cl)c1,19.4,-13.3,-1.9,-0.537,.
CC(C)(C)c1ccc(C(=O)Nc2ccc(NC(=O)c3ccccc3F)cc2)cc1,125.2*,9.5,-0.4,-0.0392,15.3
O=C1c2c(O)cc(O)cc2OC(c2ccc(O)cc2)C1C1C(=O)c2c(O)cc(O)cc2OC1c1ccc(O)cc1 (configuration not stated),.,.,.,0.582,-41.6
CCn1c(SCC(=O)N2CCN(c3ccccc3)CC2)nnc1-c1ccccc1O,15.8,66.4,1.5,.,.
C[C@@H]1CN([C@@H](C)CO)C(=O)c2cc(NC(=O)C3CCCCC3)ccc2O[C@H]1CN(C)C(=O)Nc1cccc2ccccc12,13.2,-1.8,0.6,5.59*,.
C[C@@H]1CN([C@H](C)CO)C(=O)c2cc(NC(=O)Cc3cn(C)c4ccccc34)ccc2O[C@H]1CN(C)Cc1ccc(-c2ccccc2)cc1,95.7*,21.3,-3.8,0.0955,.
COc1cc2cc(Oc3ccc4ccc(=O)oc4c3)c(=O)oc2cc1OC1OC(COC(=O)CC(C)(O)CC(=O)O)C(O)C(O)C1O (configuration not stated),4.5,-3.8,-0.6,1.12,16.0
O=C(CSc1nc2ccccc2c(=O)n1-c1ccccc1)Nc1ccc(F)c(Cl)c1,19.7,30.2,.,.,.
C[C@@H]1CCCCO[C@@H](CN(C)C(=O)C2CCCCC2)[C@@H](C)CN([C@H](C)CO)C(=O)c2cc(NS(=O)(=O)c3ccccc3)ccc2O1,101.2*,54.2,.,-0.452,.
COc1ccc(S(=O)(=O)Nc2ccc3c(c2)CC(=O)N([C@H](C)CO)C[C@H](C)[C@H](CN(C)Cc2ccc(Oc4ccccc4)cc2)O3)cc1,105.6*,0.2,.,0.164,-33.6
C[C@H](CO)N1C[C@H](C)[C@@H](CN(C)Cc2ccc(Oc3ccccc3)cc2)Oc2c(NC(=O)c3cnccn3)cccc2C1=O,105.6*,1.1,-6.5,-0.606,53.3
CC(O)CCCC1Cc2cccc(O)c2C(=O)O1 (configuration not stated),-6.0,1.1,-1.3,1.45,-5.8
C[C@@H]1CN([C@H](C)CO)C(=O)Cc2cc(NS(=O)(=O)c3ccc(Cl)cc3)ccc2O[C@@H]1CN(C)Cc1ccc(Oc2ccccc2)cc1,82.3*,-5.4,0.5,0.583,34.4
COc1ccc(NC(=O)Nc2ccc3c(c2)CC(=O)N([C@@H](C)CO)C[C@@H](C)[C@@H](CN(C)Cc2ccc(Oc4ccccc4)cc2)O3)cc1,60.4,13.7,.,0.00291,28.0
O=C(COC(=O)C1CC=CCC1C(=O)OCC(=O)c1ccc(Cl)cc1)c1ccc(Cl)cc1 (configuration not stated),44.6,4.4,-1.6,-0.0338,.
C[C@@H]1CN([C@H](C)CO)C(=O)Cc2cc(NC(=O)Nc3ccc(F)cc3)ccc2O[C@@H]1CN(C)Cc1ccc(Oc2ccccc2)cc1,114.1*,8.6,-6.2,-0.321,42.8
COC(=O)c1ccccc1NC(=O)C(C)Oc1ccc2c(C)cc(=O)oc2c1 (configuration not stated),89.4*,14.5,.,.,.
CC(NC(=O)Cn1c(-c2nonc2N)nc2ccccc21)c1ccccc1 (configuration not stated),20.1,7.1,0.1,.,.
COc1cc(NS(=O)(=O)c2ccc(NC(=O)c3csc(C)c3)cc2)nc(OC)n1,3.9,9.9,3.4,.,.
c1ccc2[nH]c(-c3nc4ccccc4s3)nc2c1,127.0*,86.2*,-3.2,0.481,20.7
Cc1ccc(S(=O)(=O)N(C)C[C@@H]2Oc3ccc(NC(=O)Nc4ccc(F)cc4)cc3CC(=O)N([C@H](C)CO)C[C@@H]2C)cc1,126.7*,47.4,-0.7,-0.0322,37.6
O=[N+]([O-])c1cccc(-c2nn(-c3ccccc3)cc2CNCc2ccccc2)c1,93.4*,-20.1,-9.1,.,.
O=C(N/N=C/c1cc(I)cc(I)c1O)c1ccccn1,.,.,.,-0.404,.
C[C@@H]1CN([C@@H](C)CO)C(=O)c2cc(NC(=O)Cc3cn(C)c4ccccc34)ccc2O[C@H]1CN(C)Cc1ccncc1,108.8*,16.6,-3.1,-0.447,-4.6
C[C@H]1CN([C@@H](C)CO)C(=O)c2cccc(NC(=O)c3ccc(-c4nccs4)cc3)c2O[C@H]1CN(C)Cc1ccc(C(F)(F)F)cc1,72.5,2.5,.,-0.253,-31.0
